These results are taken from PubChem BioAssay (EPA / NIEHS).

More than one record can exist for a structure, and the calls need not agree. The source made the active and inactive calls. Rule for the calls: active = hit-call score of the fitted dose curve at least 0.9, where 1 is the maximum; inactive = score below 0.9.

Read-out in this experiment: Collagen III, COL3A1 (gene 1281)
The experiment can be described thus: BSK_hDFCGF_CollagenIII: BioMAP Diversity Plus: hDFCGF Assay for Collagen III Biomarker Activity (AID 2283056). As to conditions: primary human foreskin fibroblasts; actives raise or lower the signal. On the procedure: BSK_hDFCGF is a cell-based, multiplexed-readout assay that uses foreskin fibroblast, a human skin primary cell, with measurements taken at 24 hours after chemical dosing in a 96-well plate.BSK_hDFCGF_CollagenIII is an assay component measured in the BSK_hDFCGF assay. It measures Collagen antibody related to regulation of gene expression using ELISA technology.Data from the assay component BSK_hDFCGF_CollagenIII was analyzed into 1 assay endpoint. This assay endpoint, BSK_hDFCGF_CollagenIII, was analyzed with bidirectional fitting relative to DMSO as the negative control and baseline of activity. Using a type of binding reporter, gain or loss-of-signal activity can be used to understand changes in the signaling as they relate to the gene COL3A1. Furthermore, this assay endpoint can be referred to as a primary readout, because this assay has produced multiple assay endpoints where this one serves a signaling function. To generalize the intended target to other relatable targets, this assay endpoint is annotated to the cell adhesion molecules intended target family, where the subfamily is collagen.
The levels of cell surface (or secreted, indicated by the prefix "s") biomarker endpoints were measured by ELISA. Overt cytotoxicity to cells in confluent adherent cultures (all systems other than the BT system) was assessed by measuring total protein levels using sulforhodamine B (SRB) staining in parallel cultures at the time of biomarker measurements, indicated as SRB endpoints. For proliferation assays for adherent cell types, individual cell types are cultured at sub-confluence and relative cell numbers quantified by SRB staining at time points optimized for each system (48 h: 3C and CASM3C systems; 72 h: BT and HDF3CGF systems; 96 h: SAg system). SRB was performed by staining cells with 0.1% SRB after fixation with 10% TCA and reading wells at 560 nm.Viability and proliferation of PBMC (T cells) was quantified by Alamar Blue reduction for the SAg and BT systems. For PBMC viability (referred to as PBMC Cytotoxicity within the assay endpoint names), cells were plated (75,000/well in a 96-well plate) and then chemical samples added for 1 h before addition of activators, SEB and TSST-1 (20 ng/mL final concentration each). Cells were incubated for 90 h. Then, Alamar Blue (20 uL/well) (Invitrogen, Cat DAL1100) was added for 6 h, and the plates were read with a fluorescence microplate reader at 546/580 nm (excitation/emission). For PBMC proliferation, cells were plated and activated as above but incubated for only 16 h prior to addition of Alamar Blue. Plates were read after 6 h.
Take `O=C=NC1CCC(CC2CCC(N=C=O)CC2)CC1` (stereo not given): the result was inactive.

Consider `CC(=O)OCCC(C)CC(C)(C)C` (stereo not given), for which the outcome was inactive.

`O=C1CCCCCCCCCCCCCCO1`: the concentration at half-maximal activity (AC50) (in general, the concentration at which the activity in the assay is half-maximal) is 11.4 µM (active).

For the compound `C=C[Si](OCC)(OCC)OCC`, the outcome was inactive.

With `c1ccc2sc(SN(C3CCCCC3)C3CCCCC3)nc2c1`, the outcome was inactive.

Turning to `c1ccc2c(c1)c1cccc3ccc4cccc2c4c31`, the outcome was inactive.

On to `Cc1ccc2n[nH]nc2c1`, for which the outcome was inactive.

In the case of `N#Cc1ccc(CC(=NNC(=O)Nc2ccc(OC(F)(F)F)cc2)c2cccc(C(F)(F)F)c2)cc1`, the outcome was inactive.

As for `C[C@H]1C[C@@H]2[C@H]([C@@H](O)C[C@@]3(C)[C@H]2CC[C@]3(O)C(=O)CO)[C@@]2(C)C=CC(=O)C=C12`, the outcome was inactive.

On to `Nc1cc([N+](=O)[O-])ccc1Cl`, for which the outcome was inactive.

As for `Cc1ccc(O)c(C(C)(C)C)c1`, the half-maximal activity concentration (AC50) is 30.4 µM (active).

In the case of `Cc1ccc(Nc2ccc(O)c3c2C(=O)c2ccccc2C3=O)cc1`, the outcome was inactive.

Turning to `BrC1CCC(Br)C(Br)CCC(Br)C(Br)CCC1Br` (stereo not given), the outcome was inactive.

With `CCCCCCCCCCCCCCCCCC(=O)OCC(CC)CCCC` (stereo not given), the outcome was inactive.

With `COC(=O)c1ccc(C)cc1`, the result was inactive.

Take `CCCCCCCCC=O`: the result was inactive.

Consider `C=CCOC(=O)CCC1CCCCC1`, for which the result was inactive.

Take `CC1CCC(C(C)CS)CC1S` (stereo not given): the half-maximal activity concentration (AC50) is 4.29 µM (active).

Take `CC(=O)O[C@]1(C(C)=O)CC[C@H]2[C@@H]3C[C@H](C)C4=CC(=O)CC[C@]4(C)[C@H]3CC[C@@]21C`: the result was inactive.

With `Nc1cc([N+](=O)[O-])ccc1O`, the outcome was inactive.

On to `CC[Si](OC(C)=O)(OC(C)=O)OC(C)=O`, for which the concentration at half-maximal activity (AC50) is 5.47 µM (active) and the outcome was inactive.

As for `Cc1cc(C2(c3cc(C)c(O)cc3C)OS(=O)(=O)c3ccccc32)c(C)cc1O`, the result was inactive.

Turning to `CC(=O)[C@H]1CC[C@H]2[C@@H]3CC=C4C[C@@H](O)CC[C@]4(C)[C@H]3CC[C@]12C`, the concentration at half-maximal activity (AC50) was 5.69 µM (active) and the outcome was inactive.

As for `NCCNCCN`, the outcome was inactive.

Regarding `O=C1OC2(c3cc(Br)c(O)c(Br)c3Oc3c2cc(Br)c(O)c3Br)c2c(Cl)c(Cl)c(Cl)c(Cl)c21`, the AC50 was 4.38 µM (active).

Take `CCn1c2ccccc2c2cc(N)ccc21`: the outcome was inactive.

Consider `O=C(O)c1cn(C2CC2)c2cc(N3CCNCC3)c(F)cc2c1=O`, for which the result was inactive.

In the case of `O=C(O)C[C@H](O)C[C@H](O)/C=C/c1c(C2CC2)nc2ccccc2c1-c1ccc(F)cc1`, the outcome was inactive.

On to `CC(=O)/C=C/C1=C(C)CCCC1(C)C`, for which the result was inactive.

With `COc1cc(C=O)ccc1OC(=O)C(C)C`, the outcome was inactive.

As for `C=C(C)C(=O)O[C@H]1C[C@@H]2CC[C@@]1(C)C2(C)C`, the AC50 was 20 µM (active).

Turning to `CN(CCOc1ccc(CC2SC(=O)NC2=O)cc1)c1ccccn1` (stereo not given), the result was inactive.

Regarding `CC(C)c1ccc(C(C)C)cc1`, the result was inactive.

For `CCCCC/C=C/C=C/C=O`, the AC50 is 10.8 µM (active).

Turning to `CCCCCCCCCC=O`, the outcome was inactive.

For the compound `CCc1c(C)cc(N)c(CC)c1N`, the result was inactive.

Take `CCCCC(CC)COC(=O)/C=C\C(=O)OCC(CC)CCCC` (stereo not given): the result was inactive.

Regarding `CNC[C@H](O)c1cccc(O)c1`, the result was inactive.
